# ULK1 inh: inhibitors of human ULK1 kinase. O75385. AlphaScreen Atg13 phosphorylation by ULK1, luminescence. inhibition, % at 5.96 µM. actives 1.9% (n = 30,000). AID 1259251; in the data active = inhibition above about 43%;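 note: 0% = median of compound wells and 100% = no enzyme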
# ASK1 primary: human ASK1 kinase inhibition, primary screen. AID 1159602. Q99683. actives 0.99% (n = 22,000). AlphaScreen MKK6 phosphorylation by ASK1, luminescence. inhibition, % at 7.44 µM; in the data active = inhibition above about 35%;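 note: 0% = median of compound wells and 100% = no enzyme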
# AlphaScreen intf: AlphaScreen optical interference dose response, ASK1 counter-screen | shares compounds with ASK1 primary | AlphaScreen TruHits beads, signal interference counterscreen | IC50, µM | actives 20% (n = 220);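 active = IC50 of 10 µM or lower in the counterscreen; inactive = IC50 above 10 µM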;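 note: loss of AlphaScreen light from TruHits beads alone with no ASK1 enzyme present; potency of signal reduction so a low IC50 flags an assay artifact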
# * marks the source's active call; other numbers are inactive results; i = inactive; . = no result given; ! = repeats disagree. Most compounds without a hit are left out; they make up all but 2.4% or so of the library.
SMILES,ULK1 inh,ASK1 primary,AlphaScreen intf
Oc1ccc(CCNc2nc(N3CCN(Cc4ccc5c(c4)OCO5)CC3)nc3c2ncn3C2CCCCC2)cc1,27,35,.
Cc1cnc(NCCN2CCOCC2)nc1NCCN1CCOCC1,4,-1,.
CC(C)NC1CCC(Nc2cc(Nc3ccccc3C(N)=O)c(C(F)(F)F)cn2)CC1 (centres undefined),29,12,.
CCNc1nc(NCCc2ccc(OC)cc2)c2ncn(CCN3CCCC3=O)c2n1,-5,-15,.
CCCNc1cc(C)nc(-c2ccc(C(=O)NC3CC3)cc2)n1,0,4,.
COc1cc(N2CCOCC2)ccc1Nc1ncc(Cl)c(Nc2ccccc2C(=O)NC2CC2)n1,12,-3,.
Fc1cc(-c2ccnc(Nc3cccc(CN4CCOCC4)c3)n2)cc(N2CCOCC2)c1,38,17,.
COc1cc(N2CCOCC2)ccc1Nc1cc(NC(C)(C)c2ccccc2)c(C(F)(F)F)cn1,22,-13,.
Cc1ncc(CSSCc2cnc(C)c(O)c2CO)c(CO)c1O,47*,.,.
FC(F)(F)c1ccc(Cn2cnc3c(Nc4ccc(N5CCOCC5)cc4)nc(N4CCN(c5ccccn5)CC4)nc32)cc1,-11,38*,>20
c1ccc(CN2CCC(Nc3nc(Nc4ccc(N5CCOCC5)cc4)nc4nc[nH]c34)CC2)cc1,18,36*,>20
NNCCc1ccccc1,-10,.,.
O=C(NCc1nc2ccccc2[nH]1)c1cccc(NCCN2CCOCC2)n1,-3,-8,.
c1cncc(CNc2nc(Nc3ccc(N4CCOCC4)cc3)nc3c2ncn3C2CCCCC2)c1,11,36*,>20
FC(F)(F)c1ccc(Cn2cnc3c(Nc4ccc(N5CCOCC5)cc4)nc(N4CCN(Cc5ccc6c(c5)OCO6)CC4)nc32)cc1,-16,48*,>20
O=C(Nc1cnn(-c2cccc(CNc3ccc(N4CCOCC4)cc3)c2)c1)Nc1ccccc1Cl,49*,25,.
CC(C)N(CCNc1ncnc2c1nc(-c1ccc(C(=O)NC3CC3)cc1)n2C(C)C)C(C)C,9,-6,.
FC(F)(F)c1cc(-c2ccnc(Nc3ccc(N4CCOCC4)nc3)n2)cc(N2CCOCC2)c1,8,16,.
Cc1cccc(Nc2ccc3c(cnn3-c3cccc(C(=O)NCCN4CCN(C)CC4)c3)c2)c1Cl,-33,24,.
N[C@@H](Cc1ccc(Br)cc1)C(=O)N1CCC(Nc2ccc3cn[nH]c3c2)CC1,3,-15,.
FC(F)(F)c1ccc(Cn2cnc3c(Nc4ccc5c(c4)OCO5)nc(Nc4ccc(N5CCOCC5)cc4)nc32)cc1,3,62*,i
CCNc1ncc(C)c(NCCOc2ccccc2)n1,2,0,.
COc1ccc2c(c1)C[C@H](C(=O)Nc1ccc(-c3cn[nH]c3)cc1OC1CCOC1)NC2 (some centres undefined),-25,-6,.
O=S(=O)(O)c1ccc2c(N=Nc3ccc(S(=O)(=O)O)c4ccccc34)c(O)c(S(=O)(=O)O)cc2c1,19,.,.
CC[C@H](C)C(=O)O[C@H]1C[C@H](O)C=C2C=C[C@H](C)[C@H](CC[C@@H](O)C[C@@H](O)CC(=O)O)[C@H]21,-7,.,.
SMILES,ULK1 inh,ASK1 primary,AlphaScreen intf
COc1cc2nc(Nc3ccc(-n4ccnc4)cc3)nc(Nc3ccc4c(c3)OCO4)c2cc1OC,-162,49*,>20
O=C(NCCCN1CCCC1=O)c1cc(Nc2ccc(N3CCOCC3)cc2)nc2ccccc12,4,4,.
c1ccc(OCCNc2nc(Nc3ccc(N4CCOCC4)cc3)nc3c2ncn3C2CCCCC2)cc1,17,48*,7*
COc1ccc2c(c1)CC(C(=O)Nc1ccc(-c3cn[nH]c3)cc1OCCOCc1ccccc1)CO2 (centres undefined),17,43*,>19
COc1ccc(CCNc2nc(Nc3cccc(N(C)C)c3)nc3cc(OC)c(OC)cc23)cc1,-9,61*,7.6*
CC(=O)Nc1ccc(Nc2nc(Nc3cccc(N(C)C)c3)nc3c2ncn3Cc2ccc(C(F)(F)F)cc2)cc1,37,-11,.
COc1cc(-c2cn[nH]c2)cc2c(=O)[nH]c(C3COc4ccc(C)cc4C3)nc12 (centres undefined),5,40*,>19
CCCNc1cc(C)nc(N2CCN(Cc3ccc4c(c3)OCO4)CC2)n1,11,11,.
CCCNc1nc(N2CCOCC2)nc2c1ncn2CCN1CCCC1=O,-3,3,.
Cc1cnc(Nc2nc3ccccc3n2C)nc1Nc1ccc(N2CCOCC2)cc1,30,39*,>22
c1ccc(OCCNc2nc(Nc3ccc4ncccc4c3)nc3c2ncn3C2CCCCC2)cc1,4,3,.
CC(=O)N1CCC(N2CCN(c3ccc(F)cc3)CC2)CC1,-2,.,.
Cc1cccc(CC(=O)Nc2cnn(-c3cccc(C(=O)Nc4ccc(Cl)c(F)c4)c3)c2)c1,-13,0,.
CC(=O)c1cccc(-c2cc(Nc3ccc(N4CCOCC4)cc3)nc(N)n2)c1,8,8,.
COc1ccc2c(c1)CC(C(=O)Nc1ccc(-c3cn[nH]c3)cc1OCCN(Cc1ccccc1)Cc1ccccc1)CO2 (centres undefined),12,41*,>19
CN(C)c1cccc(Nc2nc(NCCc3ccc(O)cc3)c3ncn(CCN4CCCC4=O)c3n2)c1,18,10,.
COc1cc(N2CCOCC2)ccc1Nc1cc(Nc2ccccc2-c2ncco2)c(C(F)(F)F)cn1,31,20,.
FC(F)(F)c1ccc(Cn2cnc3c(NCCN4CCOCC4)nc(Nc4ccncn4)nc32)cc1,-8,15,.
CCN(CC)C(=O)C1CCCN(c2nc(NCCN(C(C)C)C(C)C)c3[nH]cnc3n2)C1 (centres undefined),-5,-16,.
O=C(NC1CC1)c1cc(N2CCCC2CO)nc2ccccc12 (centres undefined),4,-9,.
Cc1cnc(Nc2cccc(N(C)C)c2)nc1Nc1ccccc1,23,15,.
COc1cc2nc(Nc3cccc(N(C)C)c3)nc(Nc3ccccc3)c2cc1OC,-21,42*,4.3*
c1ccc(CN2CCC(Nc3nc(Nc4ccc(N5CCOCC5)cc4)nc4c3ncn4C3CCCCC3)CC2)cc1,13,50*,8.1*
CC(C)n1cnc2c(Nc3ccc4c(c3)OCO4)nc(Nc3cccc(N(C)C)c3)nc21,16,37*,>20
COc1cc2nc(Nc3cccc(N(C)C)c3)nc(NCc3ccccc3)c2cc1OC,-3,33,.
SMILES,ULK1 inh,ASK1 primary,AlphaScreen intf
CC(=O)Nc1ccc(Nc2cc(C)nc(Nc3nccc4ccccc34)n2)cc1,-28,0,.
FC(F)(F)c1ccc(Cn2cnc3c(Nc4ccc(N5CCOCC5)cc4)nc(N4CCC(N5CCOCC5)CC4)nc32)cc1,15,22,.
Cc1cc(NC2CC2)nc(Nc2ccc(N3CCOCC3)cc2)n1,5,7,.
N#C/C(=C\c1cccc(Br)c1)C(=O)Nc1cc([N+](=O)[O-])ccc1F,39,.,.
Cc1nc(C)n(-c2ccc(Nc3nccc(-c4cc(F)cc(-c5ccnn5C)c4)n3)cc2)n1,-1,5,.
Cc1ccc(-c2cccc3cnc(Nc4ccc(-n5cnc(C)n5)cc4)nc23)cn1,20,39*,>19
O=[N+]([O-])c1ccc(C=NN2CCNC2=S)o1,0,.,.
Cc1cc(NCCc2ccc(O)cc2)nc(Nc2cccc(N(C)C)c2)n1,-3,55*,9*
FC(F)(F)c1ccc(Cn2cnc3c(Nc4ccc5c(c4)OCO5)nc(Nc4ccccc4)nc32)cc1,-4,41*,>22
O=C(NCCN1CCOCC1)c1cccc(-n2ncc3cc(Nc4c(F)cccc4[N+](=O)[O-])ccc32)c1,-15,44*,>19
Nc1cccc(-c2nc3ncnc(Nc4ccc(N5CCOCC5)cc4)c3[nH]2)c1,6,36*,>18
COc1cc2nc(NCCCN3CCCC3=O)nc(NCCN3CCOCC3)c2cc1OC,4,3,.
Cc1cc(Nc2nccc(-c3cc(C#N)cc(N4CCOCC4)c3)n2)ccc1N1CCOCC1,14,18,.
c1ccc2c(-c3nccc(Nc4ccc(N5CCOCC5)cc4)n3)csc2c1,-8,38*,>22
O=C(Cc1cn(-c2ccc(N3CCN(Cc4ccc5c(c4)OCO5)CC3)nn2)c2ccccc12)Nc1ccc2c(c1)OCO2,23,21,.
COc1ccc(CCNc2ncnc3c2nc(-c2cccc(C(C)=O)c2)n3C(C)C)cc1,-1,0,.
Cc1c[nH]c2ncnc(-c3ccc(NC(=O)Nc4ccccc4)cc3)c12,-4,39*,>19

# Screening results (PubChem BioAssay)
